# T1: TALE RAGT2-Renila luciferase fusion (pCLS24992) (artificial, UniProt P14727 SEQ:21-699)
# T1 chain: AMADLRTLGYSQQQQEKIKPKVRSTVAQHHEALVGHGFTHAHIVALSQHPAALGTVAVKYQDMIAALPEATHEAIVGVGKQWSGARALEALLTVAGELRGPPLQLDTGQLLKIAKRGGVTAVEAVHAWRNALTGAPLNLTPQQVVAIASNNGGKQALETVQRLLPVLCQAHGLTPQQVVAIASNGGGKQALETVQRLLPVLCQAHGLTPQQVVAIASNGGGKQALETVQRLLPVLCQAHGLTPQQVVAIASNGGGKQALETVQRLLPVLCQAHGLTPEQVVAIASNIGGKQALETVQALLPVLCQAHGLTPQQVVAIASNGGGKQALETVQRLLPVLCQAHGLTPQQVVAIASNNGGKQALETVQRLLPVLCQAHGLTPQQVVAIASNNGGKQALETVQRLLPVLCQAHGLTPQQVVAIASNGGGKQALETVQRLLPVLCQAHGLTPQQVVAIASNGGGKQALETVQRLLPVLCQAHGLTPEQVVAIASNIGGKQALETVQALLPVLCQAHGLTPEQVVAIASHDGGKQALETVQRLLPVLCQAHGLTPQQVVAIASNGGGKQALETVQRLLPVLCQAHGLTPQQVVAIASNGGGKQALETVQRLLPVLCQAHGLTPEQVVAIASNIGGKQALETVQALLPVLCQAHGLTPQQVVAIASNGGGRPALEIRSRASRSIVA
# B1: pray SEQ 6 :bait (dsDNA)
# DNA 1: CATGGTTTATGGTTACTTATGG
# DNA 2: GTACAAAAAAGCAGTCGACTAGGGATAACAGGGTAATTATATAAACCTAACCCTCTTAGCATGAAGGTACCATAAGTAACCATAAACAATG
# Target: T1, TALE RAGT2-Renila luciferase fusion …
# Assay: mutation at T0 reduces luminescence by more than 60%; capture plus TALE binding
# Conditions: tags: N-terminal His tag, C-terminal Renilla luciferase fusion; deltaN152 N-terminal domain, C11 C-terminal truncation; expressed in E. coli; label: biotin on bait; mismatched duplex
# Experimental: Different ssDNA targets (SEQ ID NO 6-20) harboring unique or multiple mutations with respect to the ssDNA wild type pray (SEQ ID NO 5, 10 pmol) were synthesized and used to assess the specificity of TALE RAGT2-Renila detector system. We first studied the effect of increasing amount of mutation within the ssDNA target on the luminescence of TALE RAGT2-Renila according to the detection protocol described earlier. Briefly, 10 pmol of ssDNA wild type or mutated were incubated with the ssDNA biotinylated pray already immobilized on the streptavidine coated plate. The mixture was heated and allow to cool down to RT. After washing the well with high and low salt containing TBST buffers, an excess of TALE RAGT2-Renila was added to the well (^{˜}300 pmol total), the unbound was then removed by two low salt buffer washing steps and the reaction mixture was added to determine luminescence. The luminescence obtained for each of the ssDNA prays used is illustrated in FIG. 20.
binder,measurement,value
B1,binding signal,< 40 % of WT

# Reference: patent US20160355875, “METHODS AND KITS FOR DETECTING NUCLEIC ACID SEQUENCES OF INTEREST USING DNA-BINDING PROTEIN DOMAIN” (CELLECTIS, published 2016)
